Compound activity (PubChem BioAssay)
PAFAH1B3 inh: blocks human PAF acetylhydrolase 1B catalytic subunit 3; inhibition, % at 3.39 µM; Q15102; recombinant PAFAH1B3, FP-rhodamine probe, fluorescence polarization; 0.28% of 340,000 active;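 active = inhibition above the screen-wide average of all tested compounds plus 3 SD, cut at about 25% in these data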
pPAFAH inh: inhibitors of human plasma PAF acetylhydrolase (pPAFAH); recombinant pPAFAH, FP-rhodamine probe fluorescence polarization; 1.5% of 330,000 active; inhibition, % at 3.39 µM; AID 463082; Q13093;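 active = inhibition above the mean inhibition across the screen plus 3 SD, cut at about 25% in these data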;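 note: inhibitors block binding of the rhodamine activity-based probe so polarization drops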
PAFAH1B2 inh: blocks human PAF acetylhydrolase 1b catalytic subunit 2 | recombinant PAFAH1B2, FP-rhodamine activity probe, fluorescence polarization | inhibition, % at 3.39 µM | 1.2% of 340,000 active | AID 492953;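 active = inhibition above the mean of all tested compounds plus 3 SD, cut at about 24% in these data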
DAGLB inhibitor: diacylglycerol lipase beta (human) inhibition; AID 504411; Q8NCG7; HEK293T DAGLB membrane lysate, EnzChek fluorogenic substrate; inhibition, % at 5.17 µM; 0.059% of 340,000 active; in the data active = inhibition above about 34%
Target sequence (Q8NCG7 whole entry, looked up): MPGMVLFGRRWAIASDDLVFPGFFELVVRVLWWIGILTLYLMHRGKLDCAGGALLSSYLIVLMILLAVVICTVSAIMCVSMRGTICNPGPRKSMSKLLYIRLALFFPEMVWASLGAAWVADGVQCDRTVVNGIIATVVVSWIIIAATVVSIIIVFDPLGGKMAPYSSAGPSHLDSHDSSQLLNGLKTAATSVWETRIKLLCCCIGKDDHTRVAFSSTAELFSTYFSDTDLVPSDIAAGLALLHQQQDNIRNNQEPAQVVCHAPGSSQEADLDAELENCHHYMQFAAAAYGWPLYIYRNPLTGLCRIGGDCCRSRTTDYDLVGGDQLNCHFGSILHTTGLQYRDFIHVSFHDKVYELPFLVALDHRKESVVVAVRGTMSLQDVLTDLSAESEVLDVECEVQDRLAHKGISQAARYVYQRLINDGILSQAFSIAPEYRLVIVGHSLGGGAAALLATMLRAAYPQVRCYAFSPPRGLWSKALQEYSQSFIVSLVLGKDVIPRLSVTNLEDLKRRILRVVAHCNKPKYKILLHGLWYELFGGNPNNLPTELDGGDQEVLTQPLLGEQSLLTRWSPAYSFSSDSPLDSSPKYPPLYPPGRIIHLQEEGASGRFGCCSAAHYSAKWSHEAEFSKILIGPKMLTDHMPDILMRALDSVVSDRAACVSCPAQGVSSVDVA
ATG4B inh: ATG4B (human) cysteine protease inhibition; inhibition, % at 8.33 µM; ATG4B cleavage of LC3-PLA2, NBD-HPC fluorescence, 1 h; Q9Y4P1; 0.51% of 340,000 active; in the data active = inhibition above about 40%
PAFAH2 FP inh: inhibitors of human PAFAH2 | recombinant PAFAH2, FP-rhodamine activity probe, fluorescence polarization | inhibition, % at 3.39 µM | 0.99% of 340,000 active | AID 492956;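 active = inhibition above the mean over all tested compounds plus 3 SD, cut at about 30% in these data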;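 note: inhibitors block probe labeling of enzyme so polarization drops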
pPAFAH FP conf: pPAFAH (human) inhibition, confirmed; 72% of 2,300 active; recombinant pPAFAH, FP-Rh probe fluorescence polarization; inhibition, % at 3.39 µM; AID 463230; shares compounds with pPAFAH inh;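 active = mean inhibition of the triplicate above the hit cutoff set for the earlier primary screen, cut at about 25% in these data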
Numbers stand for hits. An excerpt weighted towards active compounds, which were near 3% of everything screened.

How did O=C1CCCC2=C1C(c1ccco1)Nc1ccc3ccccc3c12 (stereo not drawn) do in these assays?
PAFAH1B3 inh: inactive; pPAFAH inh: 40.0; PAFAH1B2 inh: inactive; DAGLB inhibitor: inactive; ATG4B inh: inactive; PAFAH2 FP inh: inactive; pPAFAH FP conf: 28.5

Results for Cc1ccc(Cl)cc1N1CCN(C(=O)Cc2c(C(=O)O)[nH]c3ccc(Cl)cc23)CC1 ?
PAFAH1B3 inh: inactive; pPAFAH inh: inactive; PAFAH1B2 inh: inactive; DAGLB inhibitor: inactive; ATG4B inh: inactive; PAFAH2 FP inh: inactive

Results for CCOc1cc(/C=C(\C#N)c2[nH]nc(N)c2C#N)ccc1O ?
PAFAH1B3 inh: inactive; pPAFAH inh: 37.0; PAFAH1B2 inh: inactive; DAGLB inhibitor: inactive; ATG4B inh: inactive; PAFAH2 FP inh: inactive; pPAFAH FP conf: inactive

Results for Cc1ccc(-c2onc3ccc(C4OCCO4)cc23)cc1 ?
PAFAH1B3 inh: inactive; pPAFAH inh: inactive; PAFAH1B2 inh: inactive; DAGLB inhibitor: inactive; ATG4B inh: inactive; PAFAH2 FP inh: inactive

How did CN(C)c1ccc(NC2=C([N+](=O)[O-])CS(=O)(=O)C2)cc1 do in these assays?
PAFAH1B3 inh: inactive; pPAFAH inh: 39; PAFAH1B2 inh: inactive; DAGLB inhibitor: inactive; ATG4B inh: inactive; PAFAH2 FP inh: inactive; pPAFAH FP conf: inactive

How did CC1=NN(c2cccc(C(=O)O)c2)C(=O)/C1=C\C=C\c1ccco1 do in these assays?
PAFAH1B3 inh: inactive; pPAFAH inh: 44.8; PAFAH1B2 inh: inactive; DAGLB inhibitor: inactive; ATG4B inh: inactive; PAFAH2 FP inh: 48.5; pPAFAH FP conf: 32.0

Results for Cn1c(=O)c(N)c2c3c(c(Br)ccc31)C(=O)c1ccccc1-2 ?
PAFAH1B3 inh: 38; pPAFAH inh: 43; PAFAH1B2 inh: 29; DAGLB inhibitor: inactive; ATG4B inh: inactive; PAFAH2 FP inh: 40; pPAFAH FP conf: 39

Results for O=C(c1ccco1)N1CCN(c2ccc(Cl)c(Cl)c2)CC1 ?
PAFAH1B3 inh: inactive; pPAFAH inh: inactive; PAFAH1B2 inh: inactive; DAGLB inhibitor: inactive; ATG4B inh: inactive; PAFAH2 FP inh: inactive

Results for C[C@@H]1CN([C@@H](C)CO)C(=O)c2cc(Br)cnc2O[C@@H]1CN(C)S(=O)(=O)c1ccc(F)cc1 ?
DAGLB inhibitor: inactive

What do the screens show for `CCOC(=O)N1CCN(c2cc(NCCC(=O)O)c3c4c(onc24)-c2ccccc2C3=O)CC1`?
PAFAH1B3 inh: inactive; pPAFAH inh: 55; PAFAH1B2 inh: inactive; DAGLB inhibitor: inactive; ATG4B inh: inactive; PAFAH2 FP inh: inactive; pPAFAH FP conf: 37

How did NC(=S)NN=Cc1ccc(-c2ccc(S(=O)(=O)Nc3ncccn3)cc2)o1 do in these assays?
PAFAH1B3 inh: 30.6; pPAFAH inh: 40.3; PAFAH1B2 inh: inactive; DAGLB inhibitor: inactive; ATG4B inh: inactive; PAFAH2 FP inh: 33.6; pPAFAH FP conf: inactive

Results for O=C(Cc1ccccc1)NCCc1ccc(Cl)cc1Cl ?
PAFAH1B3 inh: inactive; pPAFAH inh: inactive; PAFAH1B2 inh: inactive; DAGLB inhibitor: inactive; ATG4B inh: inactive; PAFAH2 FP inh: inactive

How did O=C1/C(=C/c2ccco2)Oc2c1ccc(O)c2CN1CCCCC1 do in these assays?
PAFAH1B3 inh: inactive; pPAFAH inh: 37; PAFAH1B2 inh: inactive; DAGLB inhibitor: inactive; ATG4B inh: inactive; PAFAH2 FP inh: inactive; pPAFAH FP conf: inactive

How did O=C(Nc1ccccc1C(=O)O)c1cc(S(=O)(=O)N2CCCCCC2)ccc1Cl do in these assays?
PAFAH1B3 inh: inactive; pPAFAH inh: inactive; PAFAH1B2 inh: inactive; DAGLB inhibitor: inactive; ATG4B inh: inactive; PAFAH2 FP inh: inactive

Results for O=C(Nc1nc(-c2ccco2)c(-c2ccco2)s1)C1CC(=O)N(c2ccc3c(c2)OCCO3)C1 (stereo not drawn) ?
PAFAH1B3 inh: inactive; pPAFAH inh: 47; PAFAH1B2 inh: inactive; DAGLB inhibitor: inactive; ATG4B inh: inactive; PAFAH2 FP inh: inactive; pPAFAH FP conf: 41

What do the screens show for `CN(C)C1=NCCN1CCc1cccc(F)c1`?
PAFAH1B3 inh: inactive; pPAFAH inh: inactive; PAFAH1B2 inh: inactive; DAGLB inhibitor: inactive; ATG4B inh: inactive; PAFAH2 FP inh: inactive

How did O=C(O)CCCNc1cc(N2CCN(C(=O)c3ccco3)CC2)c2noc3c2c1C(=O)c1ccccc1-3 do in these assays?
PAFAH1B3 inh: inactive; pPAFAH inh: 57; PAFAH1B2 inh: inactive; DAGLB inhibitor: inactive; ATG4B inh: inactive; PAFAH2 FP inh: inactive; pPAFAH FP conf: 31
